From PubChem BioAssay AID652010 (The Scripps Research Institute Molecular Screening Center, 2013)
In all, about 370,000 compounds went through this assay and about 4,100 (1.1%) were called active.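 The calls were made as follows: active = inhibition above the mean over all tested compounds plus 3 SD (cut at about 3.6% in these data); inactive = the rest.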 For the sample, actives were picked, then their nearest neighbours and some compounds at random.

assay: relief of DAX-1 repression of SF-1 activity – cell-based, luminescence, SF-1 (NR5A1), full-length DAX-1, primary screen (AID 652010); conditions: HEK293T StAR-luciferase reporter, SF-1/DAX-1 repression relief; at 6.8 µM; active compounds read high;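 also: 0% = DAX-1 cells with DMSO and 100% = cells lacking DAX-1 with DMSO; higher inhibition means more luminescence from relief of DAX-1 repression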

Structure (SMILES)	inhibition
COc1ccccc1Cc1c(-c2ccc(Cl)cc2)nc2ccc(Cl)cn12	2.6% (inactive)
O=C(CSc1nc2ccccc2nc1N1CCCCC1)N1CCN(S(=O)(=O)c2cccc([N+](=O)[O-])c2)CC1	0.77% (inactive)
Cc1cccc(OC(C)C(=O)N2CCc3ccccc3C2)c1 (centres undefined)	-0.08% (inactive)
O=S1(=O)c2c(NCc3ccco3)cccc2Oc2ccccc2CN1Cc1cn(Cc2cccc(C(F)(F)F)c2)nn1	-0.91% (inactive)
Cc1nc2ccc(S(=O)(=O)N(C)CC(=O)NC(C)c3ccccc3)cc2s1 (centres undefined)	-0.1% (inactive)
COc1cccc(C(NC(C)=O)c2nc(-c3cnc4ccccc4c3)cs2)c1 (centres undefined)	-0.06% (inactive)
COC(=O)c1ccc2nc(-c3ccc(F)cc3)c(Cc3ccc(C)cc3)n2c1	0.98% (inactive)
CN(C(=O)c1cc2c(=O)n3ccccc3nc2s1)C1CCCCC1	8.94% (active)
COC(=O)C1=C(C)NC(=S)NC1c1ccc(OC)cc1 (centres undefined)	-1.16% (inactive)
CC(=O)O[C@@]1(C(C)=O)CCC2[C@H]3C=C(C)C4=CC(=O)CC[C@@]4(C)C3CC[C@]21C (some centres undefined)	-0.75% (inactive)
COc1ccc(Cn2cc(CN3[C@@H](CC(C)C)COc4cc(Br)ccc4S3(=O)=O)nn2)cc1	0.86% (inactive)
S=C(NN=Cc1ccccn1)Nc1ccccn1	3.77% (active)
COc1ccc(CN(CCN2CCOCC2)C(=O)c2ccc(C)cc2)cc1OC	1.29% (inactive)
COc1ccc(NCc2nnc(SCc3ccccc3)n2-c2ccc(OC)cc2)cc1	0.16% (inactive)
COC(=O)Nc1nc2ccc(Sc3ccccc3)cc2[nH]1	0.19% (inactive)
CCCc1cc(C(=O)Nc2ccc(C(=O)OC)cc2)cs1	7.38% (active)
Cc1nc(-c2ccc(NC(=O)c3cccs3)cc2)cs1	3.66% (active)
Cc1ccc(C2=CCN(C)C(=O)N2c2ccc(Cl)cc2)cc1	-0.53% (inactive)
COC(=O)[C@@]12CCCCC3=C1N(CCC3)C(=O)[C@H]2CC(=O)NCc1cccc2ccccc12	-0.9% (inactive)
CCOC(=O)/C=C/c1ccccc1O	0.4% (inactive)

Structure (SMILES)	inhibition
CCN(CC)CCN(C(=O)c1ccc(N2C(=O)CCC2=O)cc1)c1nc2cc3c(cc2s1)OCO3	1.06% (inactive)
NS(=O)(=O)c1ccc2nc(NC(=O)CS(=O)(=O)c3ccc(F)cc3)sc2c1	0.31% (inactive)
Cn1c(=O)c([N+](=O)[O-])c(Oc2ccccc2)c2ccccc21	-1.48% (inactive)
COc1ccc(-n2c(SCC(=O)Nc3ccc(C)c(Cl)c3)nc3ccccc3c2=O)cc1	-1.67% (inactive)
CCOC(=O)N1CCN(C(=O)C2CCN(S(C)(=O)=O)CC2)CC1	0.3% (inactive)
Cc1ccc(-c2nc3ccc(Cl)cn3c2Cc2ccccc2)cc1	4.09% (active)
C[C@H](C(=O)N(C)c1ccccc1)[C@@H](O)c1ccc(Cl)cc1	-0.7% (inactive)
O=C(NCCc1ccc(F)cc1)c1ccc2nccnc2c1	7.15% (active)
N[C@@H](Cc1ccccc1)C(=O)N1CCC[C@@H]1C(=O)N1CCC2CCN(S(=O)(=O)c3ccccc3)CC21 (some centres undefined)	-0.52% (inactive)
O=C(Cn1c(=O)sc2ccccc21)Nc1ccc2c(c1)OCCO2	-1.14% (inactive)
O=C(c1cc(-c2cccs2)on1)N1CCCCC1	4.8% (active)
Cc1ccc(-c2nc3c(C)cc(Br)cn3c2Cc2ccccc2)cc1	-0.26% (inactive)
Cc1ccc(OCCOc2cccc(/C=N/NC(N)=O)c2)cc1	0.53% (inactive)
O=C(Nc1cc(-c2nc3ncccc3o2)ccc1Cl)c1ccco1	-1.38% (inactive)
CC1CCN(CCCNC(=O)CN2C(=O)CSc3ccc(S(=O)(=O)N4CCCCC4)cc32)CC1	4.58% (active)
Nn1c(SCC(=O)Nc2cccc3ccccc23)nnc1-c1cc(-c2ccc(F)cc2)n[nH]1	-0.54% (inactive)
CC(=O)N1CCCN(C2=Nc3ccccc3Sc3ccccc32)CC1	-0.16% (inactive)
COc1ccc(C(=O)OCCN2CCN(C3CN(Cc4cn(Cc5ccccc5F)nn4)S(=O)(=O)C3)CC2)cc1OC (centres undefined)	-2.65% (inactive)
Fc1cnc(N2CCOCC2)nc1NCc1ccccc1	0.22% (inactive)
Cc1c(NC(=O)Nc2cccc([N+](=O)[O-])c2)c(=O)n(-c2ccccc2)n1C	-3.53% (inactive)

Structure (SMILES)	inhibition
COc1cc(SC)ccc1C(=O)Nc1cc(C)ccn1	4.19% (active)
CCn1c(SCC(=O)Nc2ccc3c(c2)OCCO3)nnc1C(C)C	-0.6% (inactive)
COc1ccc(CNC(=O)c2ccc3oc(C(C)C)nc3c2)cc1	3.41% (inactive)
C(=N\Nc1ccc2ccccc2n1)/c1ccc2c(c1)OCO2	8.27% (active)
COC(=O)[C@]12C[C@H](CC(=O)NCCCN3CCCC3=O)C(=O)N(CCc3ccc(OC)c(OC)c3)C1=C[C@H](COCc1ccccc1)O[C@@H]2C	-1.32% (inactive)
CCOC(=O)[C@]12CCCC3=C1N(CCC3)C(=O)[C@@H](CC(=O)N1CCSCC1)C2	0.52% (inactive)
O=C(NC1CCC1)c1ccc(C#CC2CC2)cn1	3.08% (inactive)
CN(C)c1ccc(NC(=O)CSc2n[nH]c(-c3ccco3)n2)cc1	-1.06% (inactive)
COC(=O)c1cc(S(=O)(=O)N2CCN(C(=O)C3CCCO3)CC2)cn1C (centres undefined)	0.73% (inactive)
C=CCN1[C@@H](Cc2ccccc2)COc2cccc(N3CCSCC3)c2S1(=O)=O	0.68% (inactive)
O=[N+]([O-])c1ccc2c(c1)C(O)n1nc(-c3ccccc3)nc1S2 (centres undefined)	-0.33% (inactive)
Cc1nc2cc(NCc3cccs3)ccc2n1C	2.41% (inactive)
COc1ccc2cc(CCl)c(Cl)nc2c1	-0.14% (inactive)
CCC(C)c1ccc(O)c(/C=N/O)c1 (centres undefined)	0.8% (inactive)
O=C(N/N=C\C1CC=CCC1)c1ccc(Br)o1 (centres undefined)	8.53% (active)
O=C1[C@@H]2C(c3cccnc3)=NO[C@@H]2C(=O)N1c1ccc(Cl)cc1Cl	-0.39% (inactive)
O=C(O)c1ccc(N/N=C/c2cn(-c3ccccc3)nc2-c2cccs2)cc1	6.23% (active)
CC[C@]12c3[nH]c4cc(CCC(=O)N(C)C)ccc4c3CCN1C(=O)[C@@H](CC(=O)NCCCn1ccnc1)C[C@@H]2C(=O)N1CCN(C(=O)C2CC2)CC1	-0.23% (inactive)
CN(C)c1ccc(NC(=O)c2ccncc2)c2ccccc12	-0.26% (inactive)
